Laboratory results from PubChem BioAssay (NCATS).
Several values for one entry are separate records, joined by “and”; a condition that tells them apart may be missing. Identical values can stand only once. Results filed as inconclusive are left out. Where a structure was tested more than once in an assay, its records may differ in their call. Activity calls are given as the source filed them. The call rests on the fitted dose curve; in most records, active means well fitted curve in the direction sought with a large enough effect; inconclusive means small, poorly fitted or top-dose-only effect, or another doubt; inactive means no such curve, though single readings can be large; an effect the other way counts as inactive or inconclusive.

Tests used:
[1] = Viability qHTS for spleen associated tyrosine kinase inhibitor (SYKi) naive MV4-11 cells (AID 1963823); further: nearly all actives have a fitted effect of over 40% in size; further: potency means the concentration at half of the fitted maximal effect
Outline: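 Luminescence from CellTiter-Glo, developed 10 min at room temperature, gave viability of MV4-11 cells never exposed to SYK inhibitor. Cells (500/well) had been incubated with compounds for 72 hr under standard culture conditions.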

[2] = Viability qHTS for spleen associated tyrosine kinase inhibitor (SYKi) drug resistant MV4-11 cells (AID 1963824); further: nearly all actives have a fitted effect of over 35% in size; further: potency means the concentration at half of the fitted maximal effect
Outline: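 SYK-inhibitor-resistant MV4-11 AML cells were seeded at 500 per well onto compound and cultured 72 hours (37 °C, 5% CO2). CellTiter-Glo was then added, and after 10 min at room temperature, luminescence gave viability.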

[3] = Quantitative highthroughput screen to assess conditional lethalithy of NOMO1 cells grown in Human Plasma-Like Medium with dialyzed fetal bovine serum (HPLM+ds) (AID 1963878); further: nearly all actives have a fitted effect of over 35% in size; further: potency means the concentration at half of the fitted maximal effect;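 on Viability: 100% = DMSO wells and 0% = empty wells on each plate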
Outline: (§1)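 Each medium arm—HPLM with 10% dialyzed FBS, or RPMI1640 with 5 mM glucose and 10% untreated or dialyzed FBS—was screened against an 11-point, 3-fold compound titration for 48 h at 37 °C, with CellTiter-Glo luminescence as endpoint.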

[4] = Quantitative highthroughput screen to assess conditional lethalithy of P12 Ichikawa cells grown in Human Plasma-Like Medium with dialyzed fetal bovine serum (HPLM+ds) (AID 1963879); conditions: Potency: viability; further: nearly all actives have a fitted effect of over 35% in size; further: potency means the concentration at half of the fitted maximal effect; on Viability: series mostly up to about 46 µM
Outline: as §1

[5] = Quantitative highthroughput screen to assess conditional lethalithy of P12 Ichikawa cells grown in RPMI1640 with dialyzed fetal bovine serum (RPMI+ds) (AID 1963880); conditions: Potency: P12-Ichikawa viability;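 further: 100% = DMSO wells and 0% = empty wells on each plate; nearly all actives have a fitted effect of over 35% in size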
Outline: as §1

[6] = Quantitative highthroughput screen to assess conditional lethalithy of P12 Ichikawa cells grown in RPMI1640 with untreated serum (RPMI+s) (AID 1963881); conditions: Potency: viability; further: nearly all actives have a fitted effect of over 35% in size; further: potency means the concentration at half of the fitted maximal effect;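 on Viability: series mostly up to about 46 µM; 100% = DMSO wells and 0% = empty wells without cells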
Outline: as §1

[7] = Cellular viability qHTS for adrenocortical cancer (ACC) cell line SW-13 (AID 1963989); conditions: SW-13 ACC cells viability, CellTiter-Glo, 48 h; activity (max response): stronger effect = lower value; further: nearly all actives have a fitted effect of over 65% in size; further: potency means the concentration at half of the fitted maximal effect;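 on activity (max response): cells grown in serum-free medium with ITS supplement; on the % scale 0 is the no-effect control and ±100 the full control effect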
Outline: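 IC50 and maximal-response values come from four-parameter logistic fits of titration data. SW-13 cells in serum-free medium received compounds (up to 46 uM final) for 48 h before CellTiter-Glo luminescence.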

[8] = Cellular viability qHTS for adrenocortical cancer (ACC) cell line NCI-H295R (AID 1963990); further: nearly all actives have a fitted effect of over 60% in size; further: potency means the concentration at half of the fitted maximal effect
Outline: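 Adrenocortical carcinoma cells, suspended at 300 000 cells/mL in serum-free DMEM plus ITS, rested overnight before pin transfer of compound. After two days' incubation, ATP-dependent luminescence was recorded and curve-fitted.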

[9] = Quantitative highthroughput screen to assess conditional lethalithy of NOMO1 cells grown in RPMI1640 with untreated serum (RPMI+s) (AID 1963876); further: nearly all actives have a fitted effect of over 35% in size; further: potency means the concentration at half of the fitted maximal effect;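 on Viability: 100% = DMSO wells and 0% = empty wells without cells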
Outline: as §1

[10] = Quantitative highthroughput screen to assess conditional lethalithy of SEM cells grown in Human Plasma-Like Medium with dialyzed fetal bovine serum (HPLM+ds) (AID 1963882)
Outline: as §1

[11] = Quantitative highthroughput screen to assess conditional lethalithy of SEM cells grown in RPMI1640 with dialyzed fetal bovine serum (RPMI+ds) (AID 1963884)
Outline: as §1

[12] = Quantitative highthroughput screen to assess conditional lethalithy of NOMO1 cells grown in RPMI1640 with dialyzed fetal bovine serum (RPMI+ds) (AID 1963877); further: nearly all actives have a fitted effect of over 30% in size; further: potency means the concentration at half of the fitted maximal effect;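 on Viability: series mostly up to about 46 µM; 100% = DMSO control wells and 0% = empty wells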
Outline: as §1

[13] = Quantitative highthroughput screen to assess conditional lethalithy of SEM cells grown in RPMI1640 with unreated serum (RPMI+s) (AID 1963883)
Outline: as §1

SMILES: CC[C@@H](C(N)=O)N1CCCC1=O
- Potency [1]: inactive
- Potency [2]: inactive
- Potency [3]: inactive
- Potency [4]: inactive
- Potency [5]: inactive
- Potency [6]: inactive
- activity (max response) [7]: -2.57% (inactive)
- Potency [8]: inactive

SMILES: CCCC(C)(COC(N)=O)COC(=O)NC(C)C (configuration not stated)
- Potency [1]: inactive
- Potency [2]: inactive
- Potency [9]: inactive
- Potency [4]: inactive
- Potency [5]: inactive
- activity (max response) [7]: 8.8% (inactive)
- Potency [8]: inactive

SMILES: CC(NC(C)(C)C)C(=O)c1cccc(Cl)c1 (configuration not stated)
- Potency [1]: inactive
- Potency [2]: inactive
- Potency [9]: inactive
- Potency [4]: inactive
- Potency [5]: inactive
- activity (max response) [7]: 8.14% (inactive) and 1.12% (inactive)
- Potency [8]: inactive

SMILES: Cc1[nH]nc2ccc(-c3cncc(OC[C@@H](N)Cc4c[nH]c5ccccc45)c3)cc12
- Potency [1]: 46.8 nM (active)
- Potency [2]: 65.1 nM (active) and 105 nM (active)
- Potency [9]: 1180 nM (active)
- Potency [4]: 1660 nM (active)
- Potency [10]: 187 nM (active)
- Potency [11]: 418 nM (active)
- Potency [7]: 708 nM (active)
- Potency [8]: 2240 nM (active)

SMILES: CC1=CC2OC3CC(O)[C@](C)([C@@]2(C)C(O)C1=O)[C@]31CO1 (some centres not stated)
- Potency [1]: 1840 nM (active)
- Potency [2]: 1.84 µM (active)

SMILES: CCOc1ccccc1-n1c(C(C)N2CCN(C(=O)COc3ccc(Cl)cc3)CC2)nc2ccccc2c1=O (configuration not stated)
- Potency [1]: 920 nM (active) and 742 nM (active)
- Potency [2]: 1.46 µM (active) and 1.32 µM (active)
- Potency [9]: 1320 nM (active)
- Potency [12]: 2630 nM (active)
- Potency [3]: 741 nM (active)
- Potency [4]: 741 nM (active)
- Potency [6]: 1480 nM (active)
- Potency [13]: 417 nM (active)
- Potency [11]: 588 nM (active)

SMILES: CCNC(=O)CC1N=C(c2ccc(Cl)cc2)c2cc(OC)ccc2-n2c(C)nnc21 (configuration not stated)
- Potency [1]: 14.8 µM (active) and inactive and 517 nM (active)
- Potency [2]: 8.33 µM (active) and inactive and 517 nM (active)
- Potency [12]: inactive
- Potency [3]: inactive
- activity (max response) [7]: -19.5% (inactive)
- Potency [8]: inactive
